In the library only some 4% were active in any assay of this set; here they are far more common.
TROY signal inh: inhibitors of TROY-driven NF-kB signaling, primary screen, Q293 LMP1-TROYcd cells, NF-kB luciferase, uHTS; Q293 LMP1-TROYcd NF-kB luciferase reporter, 4 h; 360,000 tested, 0.98% active; inhibition, % at 10 µM;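 active = compounds whose plate-normalised and pattern-corrected inhibition of the luciferase reporter signal at the single screening dose is 50% or more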
Peg3 prom inh: Peg3 promoter-driven luciferase inhibitors, primary screen, cell-based, HeLa, luciferase luminescence. inhibition, % at 20 µM. AID 588405, 2011. 360,000 tested, 1.7% active. HeLa PEG-Prom luciferase reporter, overnight;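 active = inhibition of at least 50% at 20 µM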
CF NFkB block: inhibitors of PAF-induced NF-kB signaling, primary screen, cell-based, GFP fluorescence, uHTS | inhibition, % at 5 µM | AID 588850, 2011 | 360,000 tested, 0.86% active | KKLEB NF-kB-GFP reporter, GFP fluorescence overnight;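 active = at least 50% inhibition at 5 µM, scaled per plate between neutral and stimulator controls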;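 also: PAF is a Pseudomonas aeruginosa culture filtrate used as stimulus; plate controls were PAF-stimulated DMSO wells for no effect and unstimulated DMSO wells for full effect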
HIF-2a inh: HIF-2a reporter inhibitors, primary screen, luminescence, 786-0 RCC cells; 786-0 RCC cells HIF-2a reporter, luciferase luminescence, overnight; inhibition, % at 18.8 µM; 360,000 tested, 0.72% active;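 active = inhibition of the luminescence signal of 40% or more relative to plate controls, in a single-dose primary screen at 18.75 µM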
TWEAK Fn14 block: inhibitors of TWEAK-Fn14 signaling, primary screen, luciferase reporter cells, uHTS | TWEAK-stimulated Fn14 reporter cells, luciferase luminescence, 8 h | inhibition, % at 10 µM | 360,000 tested, 2% active | AID 1159606, 2016; in the data active = inhibition above about 50%
KKLEB tox: cytotoxicity in KKLEB CF airway cells, primary screen, cytotoxicity control for CF NF-kB inhibitor project, cell-based, uHTS, fluorescence assay plates. KKLEB CF airway cells viability, ATPlite luminescence, overnight; stronger effect = lower value; cells stimulated with P. aeruginosa culture filtrate. 360,000 tested, 0.36% active. activity change (cytotoxicity), % at 5 µM;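 active = corrected activity change at or below -50% at 5 µM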
* hit, by the source's call; . = no result shown.

SMILES	TROY signal inh	Peg3 prom inh	CF NFkB block	HIF-2a inh	TWEAK Fn14 block	KKLEB tox
CCOC(=O)c1sc(NC(=O)CCN2C(=O)C3CCCCC3C2=O)cc1C (stereo not drawn)	-3	6	9	1	-2	-4
COCCNC(=O)C1(C)CCCN(Cc2ccc(Cl)c(Cl)c2)C1 (stereo not drawn)	-2	10	-4	13	-13	12
COc1ccc(-n2c(SCC(=O)Nc3cccc(S(N)(=O)=O)c3)nc3ccccc3c2=O)cc1OC	10	4	-11	22	-7	5
CC(=O)CC1=NC(C)(C)Cc2ccccc21	53*	-4	10	25	20	-13
CC1COCC(C)N1C1=C(Cl)C(=O)c2ccccc2C1=O (stereo not drawn)	-10	100*	44	-2	6	-4
CC(Nc1nc(-c2ccccc2)nc2ccccc12)c1ccccc1 (stereo not drawn)	4	11	12	-16	5	-9
COc1ccc(C2c3ccc4ccccc4c3Oc3ncn(CCN(C)C)c(=N)c32)cc1 (stereo not drawn)	-62	92*	35	10	-25	-23
COc1cccc(C(Nc2ccccc2)c2ccc3ccc(C)nc3c2O)c1 (stereo not drawn)	.	.	.	-98	.	.
OC[C@@H]1CN(Cc2ccc(F)cc2)C[C@H](n2cnc3c(N4CCOCC4)ncnc32)O1	-3	4	-20	6	4	2
CC1(C)Cc2c(c(N3CCOCC3)nc3snc(Br)c23)CO1	1	92*	31	29	5	-24
Cc1ccc2c(c1)c(CC(=O)Nc1ccc(F)cc1)c(C(=O)O)n2C	14	15	-11	-15	106*	-9
Cc1ccc(S(=O)(=O)Nc2cc(C)cc(CCNC=O)c2C)cc1	7	-6	-5	1	10	2
CC(C)NC(=O)C1CCN(C(=O)N(C)C)CC1	6	-4	-5	-18	51*	0
COc1ccc2nc(NC(=O)c3cccc(OCc4c(C)noc4C)c3)sc2c1	35	-90	3	-177	52*	-23
CCOc1ccc(N2C(=O)CC(NCCc3ccc(S(N)(=O)=O)cc3)C2=O)cc1 (stereo not drawn)	.	2	2	9	108*	4
COc1ccc(C(=O)CC(=O)C(=O)Nc2ccc(Cl)cc2)cc1	-67	6	-2	8	17	-4
Cc1ccc(-n2c3nc(=O)[nH]c(=O)c-3cc3cc([N+](=O)[O-])ccc32)cc1C	-1	74*	-3	29	-22	-15
CCN1CCN(c2ncnc3c2sc(=S)n3-c2ccccc2)CC1	-19	-2	1	-29	-6	2
CC(C)C(NC(=O)c1ccc(F)cc1)C(=O)N1CCC1 (stereo not drawn)	2	6	-12	11	8	10
O=C(Nc1cc(S(=O)(=O)Nc2ccccc2Cl)ccc1O)c1cc2c(s1)CCCC2	-4	15	-5	6	-6	13
CCCC(=O)Nc1ccc(-c2csc(N/N=C\c3ccncc3)n2)cc1	-37	68*	-26	-174	20	0
CSC1=C(C#N)C(c2ccccc2Cl)C2=C(N1)c1ccccc1C2=O (stereo not drawn)	-12	13	-10	20	-22	0
CN(Cc1cccc(C(F)(F)F)c1)C(=O)C1CCC(=O)N(CC2CCCCC2)C1 (stereo not drawn)	-17	-2	-2	-23	-36	-16
COC(=O)CCCC[C@@H]1O[C@H](CCc2ccccc2)Cc2[nH][nH]c(=O)c21	14	.	.	1	-11	.

Bioassay records: PubChem BioAssay, Sanford-Burnham Center for Chemical Genomics
